Measurements reported in PubChem BioAssay.

Assay: compounds altering circadian rhythm period length – cell-based, LOPAC library, luminescence reporter (AID 2774);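 also: values are relative to mean of DMSO wells on each plate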
Details: circadian reporter cells, at 7 µM, actives lie on both sides; call rule not given here

Period change, inactive:
CC(C)CN(C)c1nc(N)c(C(=O)N=C(N)N)nc1Cl 0 h
COc1cc(C(O)CO)ccc1O (centres undefined) (tested in a mixture with another compound) 0.16 h
N=C1Sc2ccccc2C2=NCCCN12 -0.035 h
Cc1ccccc1N1CCN(S(=O)(=O)C[C@]23CCC(CC2NC(=O)[C@@H](N)CCS(C)(=O)=O)C3(C)C)CC1 (some centres undefined) -0.06 h
CCCn1c(=O)c2[nH]c(-c3ccc(OCC(=O)Nc4ccc(C#N)cc4)cc3)nc2n(CCC)c1=O 0.13 h
N#C/C(=C\c1c[nH]c2ccccc12)C(=O)c1ccc(O)c(O)c1 0.275 h
CCCCN1CCC(COC(=O)c2cc(Cl)c(N)c3c2OCCO3)CC1 -0.095 h
NC(=NCCC[C@H](N)C(=O)O)NO -0.09 h
Cc1ccc(OCC(O)C(C)NC(C)C)c2c1CCC2 (centres undefined) 0.02 h
OC[C@H]1O[C@@H](n2cnc3c(Nc4ccccc4)ncnc32)C(O)[C@H]1O (some centres undefined) -0.12 h
CCn1c(=O)c2[nH]c(-c3ccccc3)nc2n(CC)c1=O -0.165 h
Cc1cc(N)c2ccccc2[n+]1CCCCCCCCCCCCCC[n+]1c(C)cc(N)c2ccccc21 0.11 h
CC(C)[C@@H]1NC(=O)[C@H](CCCCN)NC(=O)[C@@H](Cc2c[nH]c3ccccc23)NC(=O)[C@H](Cc2ccc(O)cc2)NC(=O)[C@H](C)N(C)C(=O)[C@H](Cc2ccccc2)NC1=O -0.2 h
O=C(O)CCC(NC(=O)c1ccccc1C(=O)O)C(=O)O (centres undefined) -0.08 h
COc1ccccc1NC(=O)Nc1nc(-c2cccnc2)nc2ccccc12 -0.005 h
CCCCCCCCCCCCCCCC(=O)NCC(COP(=O)([O-])OCC[N+](C)(C)C)OCC (centres undefined) -0.285 h
N#CC(Cc1ccc(O)c(O)c1)C(=O)N1CCc2ccccc21 (centres undefined) 0.025 h
CCCCCCCCCCCCCCCCOCC(COCC(F)(F)F)OP(=O)(O)OCO (centres undefined) 0.01 h
NC(N)=NCCSSCCN=C(N)N 0.065 h
Cc1ccccc1CNc1ncnc2c1ncn2C1OC(CO)C(O)C1O (centres undefined) -0.235 h
C[C@@H](Oc1ccc(Oc2cnc3ccc(Cl)cc3n2)cc1)C(=O)O -0.01 h
NC(=NCc1ccc(Cl)c(Cl)c1)NC(=O)c1nc(Cl)c(N)nc1N 0.175 h
CCN(CC)C(C)C(=O)N1c2ccccc2Sc2ccccc21 (centres undefined) 0.095 h
COC(=O)c1c(-c2cc(OC)c(OC)c(OC)c2)c2ccc(OCc3ccccn3)cc2c(=O)n1-c1ccc(N)cc1 0.015 h
CNCC[C@@H](Oc1ccc(C(F)(F)F)cc1)c1ccccc1 0.13 h
CCCCC#Cc1nc(N)c2ncn([C@@H]3O[C@H](C(=O)NCC)[C@@H](O)[C@H]3O)c2n1 -0.015 h
OC[C@H]1O[C@@H](n2cnc3c(N[C@H]4CC5CCC4C5)ncnc32)[C@H](O)[C@@H]1O (some centres undefined) -0.33 h
CCNC(=O)C1OC(n2cnc3c(NCc4ccccc4)ncnc32)C(O)C1O (centres undefined) 0.1 h
CC(C)[C@@H](CO)Nc1nc(Nc2cccc(Cl)c2)c2ncn(C(C)C)c2n1 -0.115 h
NCCCCNS(=O)(=O)c1cccc2c(Cl)cccc12 0.09 h
CN1CCc2c(cc(O)c(O)c2Cl)C(c2cccc(Cl)c2)C1 (centres undefined) 0.165 h
O=C(Nc1cc(C(=O)Nc2ccc(S(=O)(=O)O)cc2S(=O)(=O)O)cc(C(=O)Nc2ccc(S(=O)(=O)O)cc2S(=O)(=O)O)c1)Nc1cc(C(=O)Nc2ccc(S(=O)(=O)O)cc2S(=O)(=O)O)cc(C(=O)Nc2ccc(S(=O)(=O)O)cc2S(=O)(=O)O)c1 -0.05 h
Nc1ncnc2c1ncn2[C@@H]1O[C@H](C(=O)NC2CC2)[C@H](O)C1O (some centres undefined) -0.165 h
COc1ccc2c(c1)c(CC(=O)O)c(C)n2Cc1ccc(F)cc1 -0.005 h
COc1cc2c(cc1OC)[C@@H](c1ccccc1)CN(C)CC2 0 h
C[N+](C)(CCCCCC[N+](C)(C)CCCN1C(=O)c2cccc3cccc(c23)C1=O)CCCN1C(=O)c2cccc3cccc(c23)C1=O -0.055 h
COc1ccccc1N1CCN(CCCCNS(=O)(=O)c2cccc3c(N(C)C)cccc23)CC1 0.125 h
Cn1cnc2c(NC3CCCC3)ncnc21 0.425 h
COc1cc(OC)cc(C(CNc2ncnc3c2ncn3[C@@H]2O[C@H](CO)[C@H](O)C2O)c2ccccc2C)c1 (some centres undefined) -0.11 h
